Assay results published in PubChem BioAssay (Tox21).
Results filed as inconclusive are left out. Activity calls are given as the source filed them. Calls come from the whole dose curve.

Key:
[1] = target: Acetylcholinesterase (Homo sapiens) (UniProt P22303); assay: Acetylcholinesterase (AChE) small molecule antagonists: colormetric cell-based qHTS assay (AID 1347395); note: nearly all actives have a fitted effect of over 30% in size
How it was run: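 Endogenous AChE of human neuroblastoma SH-SY5Y cells was measured with an Ellman-type DTNB/acetylthiocholine mix. Compound pretreatment lasted 30 min at 37 C; substrate reaction ran 90 min at 37 C.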

[2] = target: Acetylcholinesterase (Homo sapiens) (UniProt P22303); assay: Acetylcholinesterase (AChE) small molecule antagonists: enzyme-based qHTS assay (AID 1347397); conditions: Potency: AChE enzyme activity inhibition; outcome: AChE enzyme activity inhibition; note: nearly all actives have a fitted effect of over 55% in size
How it was run: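 Tox21 library chemicals are tested in qHTS format against recombinant human AChE. The enzyme, dispensed at 50 mU/mL, sits with compound for 30 min at room temperature. A DTNB–acetylthiocholine cocktail follows, and colour is read after 10 min.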

[3] = target: Acetylcholinesterase (Homo sapiens) (UniProt P22303); assay: Acetylcholinesterase (AChE) small molecule antagonists: fluorescence cell-based qHTS assay (AID 1347398); conditions: Potency: AChE activity; outcome: AChE activity; note: nearly all actives have a fitted effect of over 50% in size
How it was run: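 Cellular AChE inhibition: SH-SY5Y cells treated with test chemical for 30 min at 37 C, then acetylthiocholine hydrolysis followed over 40 min at room temperature via thiocholine-reactive Thiolite Green fluorescence (490/520 nm).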

[4] = target: Acetylcholinesterase (Homo sapiens) (UniProt P22303); assay: Acetylcholinesterase (AChE) small molecule antagonists: enzyme-based qHTS assay with human liver microsomes (AID 1347399); conditions: Potency: qHTS inhibition; outcome: qHTS inhibition; note: nearly all actives have a fitted effect of over 60% in size
How it was run: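 Recombinant human AChE (50 mU/mL in the enzyme mix) and human liver microsomes (0.25 mg/mL final) were preincubated with compound and NADPH (0.25 mg/mL final) for 30 min at 37 C. Acetylthiocholine/DTNB was then added; thiocholine was read colorimetrically after 10 min at room temperature.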
% is set by controls: 0 for no effect and ±100 for the full control effect.

Sequence of Acetylcholinesterase (Homo sapiens) (P22303 whole entry, looked up): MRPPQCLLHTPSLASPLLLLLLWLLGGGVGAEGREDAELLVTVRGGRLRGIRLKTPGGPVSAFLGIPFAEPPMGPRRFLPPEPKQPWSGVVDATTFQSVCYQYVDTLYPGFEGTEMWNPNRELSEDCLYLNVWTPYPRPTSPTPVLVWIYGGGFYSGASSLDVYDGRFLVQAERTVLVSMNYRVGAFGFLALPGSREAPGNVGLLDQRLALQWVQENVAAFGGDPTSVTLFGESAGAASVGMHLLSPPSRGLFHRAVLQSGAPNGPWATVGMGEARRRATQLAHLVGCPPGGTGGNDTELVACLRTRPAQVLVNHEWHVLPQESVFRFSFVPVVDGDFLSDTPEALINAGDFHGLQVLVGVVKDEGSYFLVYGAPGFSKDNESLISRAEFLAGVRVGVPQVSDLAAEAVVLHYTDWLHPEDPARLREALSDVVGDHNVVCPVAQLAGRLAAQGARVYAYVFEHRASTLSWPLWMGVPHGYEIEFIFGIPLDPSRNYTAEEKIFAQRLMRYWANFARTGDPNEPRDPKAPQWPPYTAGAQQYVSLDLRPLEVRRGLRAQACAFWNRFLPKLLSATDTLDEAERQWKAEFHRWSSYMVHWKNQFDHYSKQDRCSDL

O=c1[nH]c2cc(C(F)(F)F)c(N3CCOCC3)cc2n(CP(=O)(O)O)c1=O
inactive: Potency [1] | Potency [2] | Potency [3] | Potency [4]

CC1(C)[C@H]2CC[C@](C)(C2)[C@H]1O
inactive: Potency [1] | Potency [2] | Potency [3] | Potency [4]

NCCO
inactive: Potency [1] | Potency [2] | Potency [3] | Potency [4]

COc1cc(O)cc(O)c1
inactive: Potency [1] | Potency [2] | Potency [3] | Potency [4]

O=[N+]([O-])c1cccc(S(=O)(=O)O)c1
inactive: Potency [1] | Potency [2] | Potency [3] | Potency [4]

Cc1ccc(S(N)(=O)=O)cc1
inactive: Potency [1] | Potency [2] | Potency [3] | Potency [4]

CCCCOCCOCCO
inactive: Potency [1] | Potency [2] | Potency [3] | Potency [4]

CCCCNS(=O)(=O)c1ccc(C)cc1
inactive: Potency [1] | Potency [2] | Potency [3] | Potency [4]

CC1(C)O[C@@H]2C[C@H]3[C@@H]4C[C@H](F)C5=CC(=O)C=C[C@]5(C)[C@H]4[C@@H](O)C[C@]3(C)[C@]2(C(=O)CO)O1
inactive: Potency [1] | Potency [2] | Potency [3] | Potency [4]

O=C(CN1CCNCC1)NC1CCCCC1
inactive: Potency [1] | Potency [2] | Potency [3] | Potency [4]

C=C/C(C)=C/C/C=C(\C)CCC=C(C)C
inactive: Potency [1] | Potency [2] | Potency [3] | Potency [4]

Nc1nc2ncc(CNc3ccc(C(=O)N[C@@H](CCC(=O)O)C(=O)O)cc3)nc2c(=O)[nH]1
inactive: Potency [1] | Potency [2] | Potency [3] | Potency [4]

Cc1cc(O)c(Cl)c(C)c1Cl
inactive: Potency [1] | Potency [2] | Potency [3] | Potency [4]

Cn1cnc2c(F)c(Nc3ccc(Br)cc3Cl)c(C(=O)NOCCO)cc21
inactive: Potency [1] | Potency [2] | Potency [3] | Potency [4]

C1CCCNCCC1
inactive: Potency [1] | Potency [2] | Potency [3] | Potency [4]

CCOC(=O)CC(=O)c1ccccc1
inactive: Potency [1] | Potency [2] | Potency [3] | Potency [4]

O=C(O)CCCl
inactive: Potency [1] | Potency [2] | Potency [3] | Potency [4]

CC(C)=CCC/C(C)=C/C=O
inactive: Potency [1] | Potency [2] | Potency [3] | Potency [4]

c1ccc2[nH]c(-c3cscn3)nc2c1
inactive: Potency [1] | Potency [2] | Potency [3] | Potency [4]

O=P(c1ccccc1)(c1ccccc1)c1ccccc1
inactive: Potency [1] | Potency [2] | Potency [3] | Potency [4]

Cc1nc2ccccc2s1
inactive: Potency [1] | Potency [2] | Potency [3] | Potency [4]

CCN(CC)C(=O)C1CN2CCc3cc(OC)c(OC)cc3C2CC1OC(C)=O (stereo not given)
inactive: Potency [1] | Potency [2] | Potency [3] | Potency [4]

N[C@@H](COP(=O)(O)O)C(=O)O
inactive: activity, negative = inhibition [1] 0.067% [at 23.6 µM] | activity change, negative = inhibition [2] 1.8% [at 23.6 µM] | activity change, negative = inhibition [3] 4.21% [at 23.8 µM] | activity change, negative = inhibition [4] 4.37% [at 23.6 µM]

COc1c(Cl)c(Cl)c(Cl)c(Cl)c1Cl
inactive: Potency [1] | Potency [2] | Potency [3] | Potency [4]

C=C[C@H]1CN2CC[C@H]1C[C@@H]2[C@@H](O)c1ccnc2ccc(OC)cc12
inactive: Potency [1] | Potency [2] | Potency [3] | Potency [4]

CC(C)OC(=O)C(C(=O)OC(C)C)=C1SC=CS1
inactive: Potency [1] | Potency [2] | Potency [3] | Potency [4]

CCc1ccc(C(c2ccc(CC)cc2)C(Cl)Cl)cc1
inactive: Potency [1] | Potency [2] | Potency [3] | Potency [4]

CC(C[N+](C)(C)C)OC(N)=O (stereo not given)
inactive: Potency [1] | Potency [2] | Potency [3] | Potency [4]

OCc1ccccc1O
inactive: Potency [1] | Potency [2] | Potency [3] | Potency [4]

FC(F)(F)/C(=N\OCC1OCCO1)c1ccc(Cl)cc1
inactive: Potency [1] | Potency [2] | Potency [3] | Potency [4]

Cc1c(NC(=O)c2cccnc2)c(=O)n(-c2ccccc2)n1C
inactive: Potency [1] | Potency [2] | Potency [3] | Potency [4]

CCCCCCCCCCCCCCCCC(=O)O
inactive: Potency [1] | Potency [2] | Potency [3] | Potency [4]

CC/C=C\CCOC(=O)CC
inactive: Potency [1] | Potency [2] | Potency [3] | Potency [4]

NCCS(=O)(=O)O
inactive: Potency [1] | Potency [2] | Potency [3] | Potency [4]

Cc1ncc([N+](=O)[O-])n1C
inactive: Potency [1] | Potency [2] | Potency [3] | Potency [4]

C(=C(c1ccccc1)c1ccccc1)c1ccccc1
inactive: Potency [1] | Potency [2] | Potency [3] | Potency [4]

O=C(O)c1cccc(Oc2ccccc2)c1
inactive: Potency [1] | Potency [2] | Potency [3] | Potency [4]

CC(C)(C)c1n[nH]c(=S)n(N)c1=O
inactive: Potency [1] | Potency [2] | Potency [3] | Potency [4]

CC(C)(C)NC(=O)[C@H]1CC[C@H]2[C@@H]3CC[C@H]4NC(=O)C=C[C@]4(C)[C@H]3CC[C@]12C
inactive: Potency [1] | Potency [2] | Potency [3] | Potency [4]

C=C(C)C1CC=C(C)C(=O)C1 (stereo not given)
inactive: Potency [1] | Potency [2] | Potency [3] | Potency [4]

O=C1CCCCCCCCCCCN1
inactive: Potency [1] | Potency [2] | Potency [3] | Potency [4]

CC(=O)O[C@@H]1C(=O)O[C@@H]2[C@H]1OC(=O)[C@@H]2OC(C)=O
inactive: Potency [1] | Potency [2] | Potency [3] | Potency [4]

Cc1ccc2oc(=O)ccc2c1
inactive: Potency [1] | Potency [2] | Potency [3] | Potency [4]

COC(C)(C)CCO
inactive: Potency [1] | Potency [2] | Potency [3] | Potency [4]

O=C1O[C@H](CO)[C@@H](O)[C@H](O)[C@H]1O
inactive: Potency [1] | Potency [2] | Potency [3] | Potency [4]

C=CC(=O)OCCC#N
inactive: Potency [1] | Potency [2] | Potency [3] | Potency [4]

CC(=O)OC/C=C(\C)CC/C=C(\C)CCC=C(C)C
inactive: Potency [1] | Potency [2] | Potency [3] | Potency [4]

O=C(O)CCCCCCCCCCCC(=O)O
inactive: Potency [1] | Potency [2] | Potency [3] | Potency [4]

OC[C@H]1O[C@@H](O[C@H]2[C@H](O)[C@@H](O)[C@H](O)O[C@@H]2CO)[C@H](O)[C@@H](O)[C@H]1O
inactive: Potency [1] | Potency [2] | Potency [3] | Potency [4]

CCCCCCO
inactive: Potency [1] | Potency [2] | Potency [3] | Potency [4]

C[C@H]1C[C@H]2[C@@H]3CCC4=CC(=O)C=C[C@]4(C)[C@@]3(F)[C@@H](O)C[C@]2(C)[C@@]1(O)C(=O)COP(=O)(O)O
inactive: Potency [1] | Potency [2] | Potency [3] | Potency [4]

CCN(CC)CCNC(=O)c1cc(S(C)(=O)=O)ccc1OC
inactive: Potency [1] | Potency [2] | Potency [3] | Potency [4]

O=C(Nc1ccc2c(c1)Cc1ccccc1-2)C(F)(F)F
inactive: Potency [1] | Potency [2] | Potency [3] | Potency [4]

CC(C)(CO)C(O)C(=O)NCCCO (stereo not given)
inactive: Potency [1] | Potency [2] | Potency [3] | Potency [4]

O=C(O)Cc1ccc2c(c1)C(=O)c1ccccc1CO2
inactive: Potency [1] | Potency [2] | Potency [3] | Potency [4]

O=C(Nc1cccc(Cl)c1)OCC#CCCl
inactive: Potency [1] | Potency [2] | Potency [3] | Potency [4]

Cc1[nH]c(C)c(Cl)c(=O)c1Cl
inactive: activity, negative = inhibition [1] 1.65% [at 23.6 µM] | activity change, negative = inhibition [2] -0.693% [at 23.6 µM] | activity change, negative = inhibition [3] -0.55% [at 23.8 µM] | activity change, negative = inhibition [4] -0.336% [at 23.6 µM]

C=C(C)C(=O)OCCOP(=O)(O)OCCOC(=O)C(=C)C
inactive: Potency [1] | Potency [2] | Potency [3] | Potency [4]

Nc1ccc(C(=O)O)cc1
inactive: Potency [1] | Potency [2] | Potency [3] | Potency [4]

Oc1ccc(Cc2ccccc2)cc1
inactive: Potency [1] | Potency [2] | Potency [3] | Potency [4]
